{"source": "PubChem BioAssay", "note": "Potency and affinity values are given separately. Calls of active or inactive are those of the source. Where a call stands in place of a potency, no number is given. No rule for the calls is given here.", "data": [{"assay": "A2780 cell killing – plate reader, dry powder samples, cytotoxicity control, dose response (AID 743046)", "settings": "A2780 ovarian cancer cytotoxicity; series mostly up to 35 µM", "values": [{"smiles": "CCCC#Cc1ccc([C@@H]2[C@H]3CN(S(=O)(=O)c4ccccc4F)CCCCN3[C@H]2CO)cc1", "outcome": "inactive"}, {"smiles": "Cc1ccc(S(=O)(=O)N[C@@H]2C=C[C@@H](CC(=O)N3CCC(Cc4ccccc4)CC3)O[C@@H]2CO)cc1", "outcome": "inactive"}, {"smiles": "COc1cccc(S(=O)(=O)N(C)C[C@H]2OCc3ccccc3-c3c(n(C)c4ccccc34)C(=O)N([C@@H](C)CO)C[C@H]2C)c1", "outcome": "inactive"}, {"smiles": "C[C@@H]1CN([C@@H](C)CO)C(=O)c2ccccc2-c2ccccc2CO[C@@H]1CN(C)Cc1ccc2c(c1)OCCN2C", "outcome": "inactive"}, {"smiles": "C[C@@H]1CCCCO[C@H](CN(C)Cc2ccccc2)[C@H](C)CN([C@H](C)CO)C(=O)c2cc(NC(=O)Nc3ccc(C(F)(F)F)cc3)ccc2O1", "outcome": "inactive"}, {"smiles": "O=C(C[C@H]1CC[C@H]2[C@@H](COC[C@@H](O)CN2Cc2ccc(F)cc2)O1)NCc1ccccc1Cl", "outcome": "inactive"}, {"smiles": "C[C@@H]1CN([C@@H](C)CO)C(=O)Cc2cc(NC(=O)C3CC3)ccc2O[C@H]1CN(C)Cc1ccc(-c2ccccc2)cc1", "outcome": "inactive"}, {"smiles": "COc1ccc(S(=O)(=O)N2CCCCN3[C@H](C2)[C@@H](c2ccc(C#CC(C)C)cc2)[C@@H]3CO)cc1", "outcome": "inactive"}, {"smiles": "C[C@@H]1CCCCO[C@@H](CN(C)C(=O)Nc2ccccc2)[C@H](C)CN([C@H](C)CO)C(=O)c2cc(NC(=O)Nc3ccc(C(F)(F)F)cc3)ccc2O1", "outcome": "inactive"}, {"smiles": "C[C@@H]1CCCCO[C@H](CN(C)Cc2ccc(C(F)(F)F)cc2)[C@@H](C)CN([C@@H](C)CO)C(=O)c2cc(NS(=O)(=O)c3cccs3)ccc2O1", "outcome": "inactive"}, {"smiles": "COc1ccc(S(=O)(=O)Nc2ccc3c(c2)C(=O)N([C@@H](C)CO)C[C@H](C)[C@H](CN(C)Cc2ccc(C(F)(F)F)cc2)OCCCC[C@@H](C)O3)cc1", "outcome": "inactive"}, {"smiles": "C[C@@H]1CN([C@@H](C)CO)C(=O)Cc2cc(NS(=O)(=O)c3ccc(F)cc3)ccc2O[C@H]1CN(C)Cc1ccc(Oc2ccccc2)cc1", "outcome": "inactive"}]}, {"assay": "OVCAR8 cell viability loss – plate reader, dry powder samples, PAX8 project, dose response (AID 743197)", "settings": "series mostly up to 35 µM", "values": [{"smiles": "COc1ccc(S(=O)(=O)Nc2ccc3c(c2)CC(=O)N([C@@H](C)CO)C[C@@H](C)[C@H](CN(C)Cc2ccc(-c4ccccc4)cc2)O3)cc1", "outcome": "inactive"}, {"smiles": "C[C@H](O)C#Cc1cnc2c(c1)C(=O)N([C@H](C)CO)C[C@H](C)[C@H](CN(C)Cc1ccc(-c3ccccc3)cc1)O2", "outcome": "inactive"}, {"smiles": "O=C(c1ccc(F)cc1)N1C[C@@H]2N[C@H](C1)C2c1ccc(-c2ccc(F)cc2)cc1", "note": "(stereo partly drawn)", "outcome": "inactive"}, {"smiles": "C[C@H](O)C#Cc1ccc2c(c1)O[C@H](CN(C)Cc1ccc(-c3ccccc3)cc1)[C@@H](C)CN([C@H](C)CO)S2(=O)=O", "outcome": "inactive"}, {"smiles": "C[C@@H]1CN([C@H](C)CO)C(=O)Cc2cc(NS(=O)(=O)c3ccccc3)ccc2O[C@@H]1CN(C)S(=O)(=O)c1ccc(Cl)cc1", "outcome": "inactive"}, {"smiles": "C[C@@H]1CCCCO[C@H](CN(C)C)[C@H](C)CN([C@H](C)CO)C(=O)c2cc(NC(=O)Nc3cccc4ccccc34)ccc2O1", "outcome": "inactive"}, {"smiles": "C[C@@H]1CN([C@H](C)CO)C(=O)c2c(c3ccccc3n2C)-c2ccccc2CO[C@@H]1CN(C)C", "outcome": "inactive"}, {"smiles": "COc1ccccc1S(=O)(=O)N(C)C[C@@H]1Oc2cc(C#CCC3CCCC3)ccc2S(=O)(=O)N([C@@H](C)CO)C[C@@H]1C", "outcome": "inactive"}, {"smiles": "CCCN(C)C[C@H]1OCCCC[C@@H](C)Oc2ccc(NC(=O)c3ccccc3)cc2C(=O)N([C@H](C)CO)C[C@H]1C", "outcome": "inactive"}, {"smiles": "C[C@@H]1CN([C@@H](C)CO)C(=O)Cc2cc(NC(=O)Nc3ccc(F)cc3)ccc2O[C@H]1CN(C)CC1CCCCC1", "outcome": "inactive"}, {"smiles": "O=C(Nc1cccc(F)c1)N[C@@H]1CC[C@@H](CCNS(=O)(=O)c2cccc(Cl)c2)O[C@@H]1CO", "outcome": "inactive"}, {"smiles": "C[C@@H]1CN([C@@H](C)CO)C(=O)Cc2cc(N(C)C)ccc2O[C@H]1CN(C)Cc1ccc(Oc2ccccc2)cc1", "outcome": "inactive"}, {"smiles": "Cc1ccc(S(=O)(=O)Nc2ccc3c(c2)C(=O)N([C@@H](C)CO)C[C@@H](C)[C@@H](CN(C)Cc2ccc(C(F)(F)F)cc2)OCCCC[C@@H](C)O3)cc1", "outcome": "inactive"}, {"smiles": "Cc1cccc(-c2ccc([C@H]3[C@H](CO)N4CCCCN(S(=O)(=O)c5ccccc5C)C[C@@H]34)cc2)c1", "outcome": "inactive"}, {"smiles": "C[C@H]1CCCCO[C@@H](CN(C)C(=O)Nc2ccc(C(F)(F)F)cc2)[C@@H](C)CN([C@@H](C)CO)C(=O)c2cc(NS(=O)(=O)c3cn(C)cn3)ccc2O1", "outcome": "inactive"}, {"smiles": "C[C@@H]1CN([C@H](C)CO)C(=O)c2cc(NC(=O)Nc3ccccc3)ccc2O[C@@H](C)CCCCO[C@H]1CN(C)Cc1ccc(Cl)c(Cl)c1", "outcome": "inactive"}]}]}
